# Assay results reported in PubChem BioAssay (NCATS).
# Where “and” joins values, the source holds several entries; their conditions need not be identical. Identical values can stand only once. Records with an inconclusive call do not appear. Entries that show only a call come without a potency. A number with no mark means an inactive call. Calls of active or inactive are those of the source. Unless noted, the call rests on the fitted dose curve; in most records, active means well fitted curve in the direction sought with a large enough effect; inconclusive means small, poorly fitted or top-dose-only effect, or another doubt; inactive means no such curve, though single readings can be large; an effect the other way counts as inactive or inconclusive.
# What was measured:
# [1] = target: Cellular tumor antigen p53 (Homo sapiens) (UniProt P04637); assay: Primary qHTS for small molecule compounds that upregulate eGFP-tagged delta133p53alpha (in N-terminal) cells. (AID 2060322); settings: NCI-H358 eGFP-delta133p53alpha fluorescence, 24 h; activation: active compounds read high; further: nearly all actives have a fitted effect of over 75% in size; further: potency means the concentration at half of the fitted maximal effect;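 on activation: cells pre-induced with doxycycline then dosed without doxycycline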
# Chain of Cellular tumor antigen p53 (Homo sapiens) (P04637 whole entry, looked up): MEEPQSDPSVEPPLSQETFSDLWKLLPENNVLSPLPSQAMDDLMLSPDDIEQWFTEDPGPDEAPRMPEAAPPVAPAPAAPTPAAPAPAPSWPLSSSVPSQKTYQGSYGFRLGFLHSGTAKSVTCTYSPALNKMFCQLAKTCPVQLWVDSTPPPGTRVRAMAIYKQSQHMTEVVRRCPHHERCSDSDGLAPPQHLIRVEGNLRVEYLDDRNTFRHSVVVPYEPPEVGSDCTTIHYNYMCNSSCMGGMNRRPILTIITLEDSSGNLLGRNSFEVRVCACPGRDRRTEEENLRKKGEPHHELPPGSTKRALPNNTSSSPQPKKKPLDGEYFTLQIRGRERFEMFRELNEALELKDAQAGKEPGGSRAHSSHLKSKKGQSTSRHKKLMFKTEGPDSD
# Summary of the method: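 NCI-H358 cells pre-induced 24 h with 10 ng/ml doxycycline for eGFP-delta133p53alpha, plated dox-free and exposed 24 h at 37C to titrated compounds. Fixed, Hoechst-stained; gated GFP peak intensity by laser scanning cytometry, normalized to DMSO (0%) and 57.5 uM 5-azacytidine (100%).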
# [2] = target: Cellular tumor antigen p53 (Homo sapiens) (UniProt P04637); assay: Primary qHTS for small molecule compounds that upregulate eGFP-tagged delta133p53alpha (in C-terminal) cells. (AID 2060324); settings: NCI-H358 delta133p53alpha-eGFP (C-terminal tag), GFP fluorescence imaging, 24 h; series mostly up to 57.5 µM
# Summary of the method: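 Read-out: gated-cell GFP peak intensity (laser scanning cytometer), plate-normalized with DMSO as 0% activity, after 24 h compound exposure at 37C. Cells were C-terminal eGFP-tagged delta133p53alpha NCI-H358, doxycycline-induced (100 ng/ml, 24 h) before plating.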
# [3] = target: Retinaldehyde dehydrogenase 3 (Homo sapiens) (UniProt P47895); assay: qHTS for Inhibitors of the Aldehyde Dehydrogenase Family (ALDH1A3) Validation screen (AID 2061312); settings: ALDH1A3 enzyme inhibition qHTS validation, fluorescence; series mostly up to 84.7 µM; further: nearly all actives have a fitted effect of over 45% in size
# [4] = target: Aldehyde dehydrogenase, mitochondrial (Homo sapiens) (UniProt P05091); assay: qHTS for Inhibitors of the Aldehyde Dehydrogenase Family (ALDH2) Validation screens (AID 2061302; active means well fitted inhibition curve with a large enough effect; title and protocol of this record describe different tests; further: potency means the concentration at half of the fitted maximal effect); settings: ALDH inhibition qHTS; series mostly up to 42.6 µM
# [5] = target: Aldehyde dehydrogenase, mitochondrial (Homo sapiens) (UniProt P05091); assay: qHTS for Inhibitors of the Aldehyde Dehydrogenase Family (ALDH2) Primary screen (AID 2061308); settings: ALDH2 enzyme inhibition qHTS, 1536-well; series mostly up to 56 µM; further: nearly all actives have a fitted effect of over 55% in size
# [6] = target: Retinaldehyde dehydrogenase 3 (Homo sapiens) (UniProt P47895); assay: qHTS for Inhibitors of the Aldehyde Dehydrogenase Family (ALDH1A3) Primary screen (AID 2061315); settings: ALDH inhibition qHTS; series mostly up to 56 µM
# [7] = target: Aldehyde dehydrogenase, mitochondrial (Homo sapiens) (UniProt P05091); assay: qHTS for Inhibitors of the Aldehyde Dehydrogenase Family (ALDH2) Confirmatory screens (AID 2061303; active means well fitted inhibition curve with a large enough effect; title and protocol of this record describe different tests; further: nearly all actives have a fitted effect of over 45% in size); settings: ALDH inhibition qHTS; series mostly up to 45.4 µM
# [8] = target: Retinaldehyde dehydrogenase 3 (Homo sapiens) (UniProt P47895); assay: qHTS for Inhibitors of the Aldehyde Dehydrogenase Family (ALDH1A3) Confirmatory screens (AID 2061311); settings: ALDH inhibition qHTS; series mostly up to 46 µM; further: potency means the concentration at half of the fitted maximal effect; nearly all actives have a fitted effect of over 60% in size
# [9] = target: Retinal dehydrogenase 2 (Homo sapiens) (UniProt O94788); assay: qHTS for Inhibitors of the Aldehyde Dehydrogenase Family (ALDH1A2) Confirmation screens (AID 2061314); settings: ALDH1A2 enzyme inhibition qHTS confirmation; series mostly up to 45.9 µM; further: potency means the concentration at half of the fitted maximal effect; nearly all actives have a fitted effect of over 65% in size
# [10] = BET inhibitor-based combinations targeting novel dependencies in MECOM-rearranged (r) AML: SET-2 cell line (AID 2202231); settings: SET-2 AML cells viability, CellTiter-Glo luminescence, 48 h; viability: active compounds read low, concentration not given here; further: potency means the concentration at half of the fitted maximal effect; nearly all actives have a fitted effect of over 35% in size
# Summary of the method: (§1)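 Here, 11-point titrations of each agent were applied to 500 seeded cells and incubated 48 hr; CellTiter-Glo signal, scaled against DMSO and empty wells, was integrated as AUC, then Z-scored within the individual line.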
# [11] = BET inhibitor-based combinations targeting novel dependencies in MECOM-rearranged (r) AML: OCI-AML3 cell line (AID 2202232); settings: CellTiter-Glo luminescence, 48 h; Potency: OCI-AML3 viability; series mostly up to 46 µM; further: potency means the concentration at half of the fitted maximal effect; nearly all actives have a fitted effect of over 35% in size
# Summary of the method: as §1
# [12] = BET inhibitor-based combinations targeting novel dependencies in MECOM-rearranged (r) AML: MV-4-11 cell line (AID 2202233); settings: MV-4-11 AML viability, CellTiter-Glo luminescence, 48 h; series mostly up to 46 µM; further: potency means the concentration at half of the fitted maximal effect; nearly all actives have a fitted effect of over 45% in size
# Summary of the method: (§2)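 Normalized to DMSO and empty-well controls, the luminescence data from CellTiter-Glo after 48 hr drug exposure were fitted across 11 concentrations. Reported metrics are area under the dose-response curve and its Z-transformed form.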
# [13] = BET inhibitor-based combinations targeting novel dependencies in MECOM-rearranged (r) AML: UCSD-AML1 cell line (AID 2202235); settings: UCSD-AML1 AML cells viability, CellTiter-Glo, 48 h; series mostly up to 46 µM; further: potency means the concentration at half of the fitted maximal effect; nearly all actives have a fitted effect of over 40% in size
# Summary of the method: as §2
# [14] = BET inhibitor-based combinations targeting novel dependencies in MECOM-rearranged (r) AML: AML-191 cell line (AID 2202236; further: potency means the concentration at half of the fitted maximal effect; nearly all actives have a fitted effect of over 35% in size); settings: AML-191 viability, CellTiter-Glo luminescence, 48 h; series mostly up to 46 µM
# Summary of the method: as §1
# [15] = BET inhibitor-based combinations targeting novel dependencies in MECOM-rearranged (r) AML: AML-194 cell line (AID 2202237; further: potency means the concentration at half of the fitted maximal effect; nearly all actives have a fitted effect of over 40% in size); settings: AML-194 (MECOM-r AML) viability, CellTiter-Glo, 48 h; series mostly up to 46 µM
# Summary of the method: as §1
# [16] = qHTS for Inhibitors of the Aldehyde Dehydrogenase Family (ALDH1A2, ALDH1A3, ALDH2, ALDH3A1) (AID 2061307); settings: ALDH inhibition qHTS; series mostly up to 50.3 µM; further: nearly all actives have a fitted effect of over 50% in size; on potency: test system not described further here; potency means the concentration at half of the fitted maximal effect
# [17] = target: Aldehyde dehydrogenase 1A1 (Homo sapiens) (UniProt P00352); assay: qHTS for Inhibitors of the Aldehyde Dehydrogenase Family (ALDH1A1) Confirmatory screens (AID 2061316); settings: ALDH inhibition qHTS; series mostly up to 47.3 µM; further: nearly all actives have a fitted effect of over 65% in size; further: potency means the concentration at half of the fitted maximal effect
# [18] = BET inhibitor-based combinations targeting novel dependencies in MECOM-rearranged (r) AML: HNT-34 cell line (AID 2202234); settings: HNT-34 AML viability, CellTiter-Glo luminescence, 48 h; series mostly up to 46 µM; further: potency means the concentration at half of the fitted maximal effect; nearly all actives have a fitted effect of over 35% in size
# Summary of the method: as §2
smiles,measurement,setting,value
c1ccc(C(NCc2cccnc2)(c2ccccc2)c2ccccc2)cc1,activation,[1],-2.89%
same,Potency,[2],inactive
same,Potency,[3],inactive
N#C/C(=C\c1ccc(-c2cc(Cl)ccc2Cl)o1)C(=O)Nc1cccc2ncccc12,activation,[1],-37.8%
same,Potency,[4],inactive
Nc1c2c(nc3ccccc13)CCCC2O (stereo not given),activation,[1],7.34% and -16.8%
same,Potency,[4],inactive
same,Potency,[3],inactive
O=c1[nH]c2cc(Cl)ccc2c(O)c1-c1ccc(Oc2ccccc2)cc1,activation,[1],23.6%
same,Potency,[4],inactive
same,Potency,[3],inactive
O=[N+]([O-])c1ccc(CNc2nc(NCc3cccc(C(F)(F)F)c3)nc3nc[nH]c23)cc1,activation,[1],-48.1% and 15.7%
same,Potency,[4],inactive
same,Potency,[5],inactive
same,Potency,[3],inactive
same,Potency,[6],inactive
CCOC(=O)CSc1nc2c(sc3ccccc32)c(=O)n1CCCN1CCCC1,activation,[1],2.86%
same,Potency,[4],inactive
same,Potency,[5],inactive
same,Potency,[3],inactive
same,Potency,[6],inactive
O=C1NC(=O)/C(=C/c2ccc(-c3ccc(F)cc3O)o2)S1,activation,[1],-29.7%
same,Potency,[4],inactive
COc1ccccc1CNCCCCCCNCCCCCCCCNCCCCCCNCc1ccccc1OC,activation,[1],-23.6%
same,Potency,[4],inactive
CO[C@@]1(NC(=O)CSCC#N)C(=O)N2C(C(=O)O)=C(CSc3nnnn3C)CS[C@@H]21,activation,[1],11.9% and 5.62%
same,Potency,[4],inactive
same,Potency,[3],inactive
CCOC(=O)N1CCN(/[N+]([O-])=N/Oc2ccc([N+](=O)[O-])cc2[N+](=O)[O-])CC1,Potency,[1],4.78 µM (active)
same,Potency,[4],inactive
same,Potency,[7],inactive
same,Potency,[8],14.2 µM (active)
same,Potency,[9],2.25 µM (active)
same,Potency,[10],4.68 µM (active)
same,Potency,[11],2.95 µM (active)
same,Potency,[12],1.86 µM (active)
same,Potency,[13],2.95 µM (active)
same,Potency,[14],2.09 µM (active)
same,Potency,[15],2.95 µM (active)
OCC1O[C@H]([S-])[C@H](O)[C@@H](O)[C@@H]1O.[Au+] (stereo not given in full),activation,[1],21.8%
same,Potency,[4],inactive
same,Potency,[7],inactive
same,Potency,[16],2.83 µM (active)
same,Potency,[17],inactive
CC[C@@H]1Cc2cc(O)ccc2C2=C1c1ccc(O)cc1C[C@H]2CC,activation,[1],-56%
same,Potency,[4],inactive
same,Potency,[3],inactive
Nc1nc2[nH]c(=O)cnc2c(=O)[nH]1,activation,[1],-25.1%
same,Potency,[4],inactive
same,Potency,[3],inactive
Nc1ncnc2n[nH]c(Nc3ccc(F)cc3)c12,activation,[1],1%
same,Potency,[4],inactive
same,Potency,[5],inactive
same,Potency,[3],inactive
same,Potency,[6],inactive
COc1cc2ncnc(Nc3cccc(Cl)c3)c2cc1OC,activation,[1],23.2% and -41%
same,Potency,[4],inactive
same,Potency,[5],inactive
same,Potency,[3],inactive
same,Potency,[6],inactive
same,Potency,[12],8.33 µM (active)
same,Potency,[18],13.2 µM (active)
same,Potency,[13],18.6 µM (active)
CN(C)CCCN1c2ccccc2Sc2ccc(Cl)cc21,activation,[1],-15.3%
same,Potency,[4],inactive
same,Potency,[3],inactive
C[C@@H](NCCc1ccc(O)cc1)[C@@H](O)c1ccc(O)cc1,activation,[1],-21.6%
same,Potency,[4],inactive
same,Potency,[3],inactive
O=c1cc(-c2ccc(O)cc2)oc2cc(O)cc(O)c12,activation,[1],-19.8% and -40.1%
same,Potency,[4],inactive
same,Potency,[3],inactive
O=C(O)CCCC[C@@H]1CCSS1,activation,[1],-13.5%
same,Potency,[4],inactive
same,Potency,[3],inactive
O=C1c2ccccc2C(=O)c2c(NCCc3ccc(O)cc3)ccc(NCCc3ccc(O)cc3)c21,activation,[1],-13.7%
same,Potency,[4],inactive
COC(=O)[C@H](NC(=O)c1cc(-c2ccccc2)nc2ccccc12)c1ccccc1,activation,[1],6.75%
same,Potency,[4],inactive
same,Potency,[3],inactive
COC1=C(OC)C(=O)c2ccccc2C1=O,activation,[1],-31%
same,Potency,[4],inactive
same,Potency,[7],inactive
same,Potency,[16],inactive
same,Potency,[8],0.712 µM (active)
same,Potency,[9],2.52 µM (active)
O=c1onc2cnc3ccccc3n12,activation,[1],14.8%
same,Potency,[4],6.31 µM (active)
same,Potency,[16],0.0318 µM (active)
same,Potency,[17],4 µM (active)
O=C(O)CCCCCCCC(=O)O,activation,[1],17.5% and -5.1%
same,Potency,[4],inactive
same,Potency,[3],inactive
Oc1cc2c(cc1O)C(c1ccccc1)CNCC2 (stereo not given),activation,[1],5.86%
same,Potency,[4],inactive
CC(C)(C)c1cc(/C=C(\C#N)C(N)=S)cc(C(C)(C)C)c1O,activation,[1],0.225%
same,Potency,[4],inactive
CN(C)c1cc2c(Nc3ccc4c(cnn4Cc4ccccc4)c3)ncnc2cn1,activation,[1],-35.7%
same,Potency,[4],inactive
same,Potency,[7],inactive
same,Potency,[5],inactive
same,Potency,[8],10 µM (active)
same,Potency,[3],inactive
same,Potency,[9],0.283 µM (active)
same,Potency,[6],inactive
same,Potency,[17],inactive
O=C1NCN(c2ccccc2)C12CCN(CCCC(c1ccc(F)cc1)c1ccc(F)cc1)CC2,activation,[1],-12.6% and -53.2%
same,Potency,[4],inactive
same,Potency,[3],inactive
CCCCc1ncc(/C=C(\Cc2cccs2)C(=O)O)n1Cc1ccc(C(=O)O)cc1,activation,[1],-19.8% and -8.36% and -2.86%
same,Potency,[4],inactive
same,Potency,[5],inactive
same,Potency,[6],inactive
Cc1nc2n(c(=O)c1CCN1CCC(c3noc4cc(F)ccc34)CC1)CCCC2O (stereo not given),activation,[1],3.58%
same,Potency,[4],inactive
